± gives the standard deviation.
System: MILI (PIWIL2) piRISC loaded with L1MC piRNA (26 nt)
Assay: pre-steady-state target cleavage rate (min^-1); guide: L1MC piRNA 5'p-UAACUAAAUACUAUGCAAGCUGUAGG; MIWI and MILI are mouse PIWI proteins and EfPiwi is from a freshwater sponge; tags in brackets are library labels; higher = faster piRNA-guided slicing of the target
In short: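 Reactions were run for 0–8 or 0–960 min at 33 °C in HEPES–potassium acetate buffer, combining 1 nM active affinity-purified piRISC with one synthetic guide, […] transcribed, DNA-blocked target RNA library and, in some cases, 500 nM GTSF1 partner protein. Sequencing of uncleaved targets followed, with normalisation to depth and to weakly complementary targets. Three trials were pooled, k3 was capped at 0.0001 min^-1, and the pre-steady-state cleavage rate was taken from a burst-and-steady-state fit.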

[1] = auxiliary factor: 500 nM mouse GTSF1
[2] = auxiliary factor: none (no GTSF1)
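Note: 1 nM active piRISC with 0.1 nM target library at 33 °C single turnover.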

Sequence	pre-steady-state target cleavage rate [1]	pre-steady-state target cleavage rate [2]
UCCUGGAUGUGCUUGCUUAGUAUAUAGUUA	0.0668 ± 0.011	0.00411 ± 0.0025
UCCUGGAUCAGCUUGCAUAGUUAUUAGUUA	0.0248 ± 0.01	0.00466 ± 0.0024
UCCUGGAUCAGGCUUGCAUAGUAUUUAGUUA	0.213 ± 0.017	0.0107 ± 0.0028
UCCUGGAUGAGCUUGCAUAGUAUUGUAGUUA	0.0782 ± 0.024	0.00469 ± 0.003
UCCUGGAUCAGCAACCAUAGUAUUUAGAAA	0.00948 ± 0.0046	< 0.0001
UCCUGGAUGUCGAUGCAUAGUAUAUAGUUA	0.143 ± 0.028	0.00598 ± 0.0024
UCCUGGAUGUCGUUGCAUAGUAAUUUAGUUA	0.0127 ± 0.0059	0.00447 ± 0.0029
UCCUGGAUGUCGUGGCAUAGUAUUUAGUUA	0.0441 ± 0.011	0.00558 ± 0.0029
UCCUGGAUGAGCAUGCAUUGUAUUUAGUUA	0.0714 ± 0.013	0.00843 ± 0.003
UCCUGGAUGUGCUUGCAAAGUAAUUAGUUA	0.0171 ± 0.0056	0.00395 ± 0.0028
UCCUGCUACAGCUUGCUAUGUAUUUAGUUA	0.0638 ± 0.017	0.00522 ± 0.0021
UCCUCCUACAGCUUGGAUAGUAUUUUGUUA	0.164 ± 0.028	0.00424 ± 0.0026
UCCUGGAUGUCGUAGCAUAGUAUAUAGUUA	0.0653 ± 0.016	0.0048 ± 0.0023
UCCUGGAUGUCGUUGCAUAGUAAAUAGUUA	0.0599 ± 0.019	0.00437 ± 0.0023
UCCUGGAUGUCGAUGCAUAGUAUUAUAGUUA	0.123 ± 0.021	0.00538 ± 0.0026
UCCUGGUACAGCAUCCAUAGUAUUUAGUUA	0.262 ± 0.077	0.00374 ± 0.0027
UCCUGGAUGAGCUUGCAUUGUAUUUAGUUA	0.139 ± 0.013	0.00846 ± 0.0023
UCCUGGAUCAGCUUGCAUAGUGAUUUAGUUA	0.0194 ± 0.0067	0.00404 ± 0.0022
UCCUGGAUGUGCAUGCAUAGUAUAUAGUUA	0.19 ± 0.029	0.00367 ± 0.0031
UCCUGGUACAGCAACCAUAGUAUUUAGUAA	0.313 ± 0.064	0.00382 ± 0.0021

Sequence	pre-steady-state target cleavage rate [1]	pre-steady-state target cleavage rate [2]
UCCUGGAUGAGCUUGGAUAGUAUUUAGUAA	0.178 ± 0.027	0.00491 ± 0.0023
UCCUGGAUGUGCAUGCUUAGUAUUUAGUUA	0.0349 ± 0.011	0.0103 ± 0.0032
UCCUGGAUGUCGAUGCAUAGUAAAUAGUUA	0.0191 ± 0.0068	0.00231 ± 0.0023
UCCUGGAUGUCGAUGCAUAGUAUUUAGUA	0.0708 ± 0.011	0.00401 ± 0.0022
UCCUGGUACACCUUGCAUUGUAUUUAGUUA	0.15 ± 0.041	0.00903 ± 0.0041
UCCUCCUACAGCUUGCAUUGAAUUUAGUUA	0.0267 ± 0.008	0.00236 ± 0.0021
UCCUGGAUGUCCUUGCAAUGUAUUUAGUUA	0.0105 ± 0.0042	0.00626 ± 0.0014
UCCUGGAUGUCGUUGCAGAGUAUUUAGUUA	0.0117 ± 0.0043	0.0038 ± 0.0022
UCCUGGAUGUGCUACCAUAGUAUUUAGUUA	0.0577 ± 0.0094	0.0039 ± 0.0022
UCCUGGAUGUCGUUGCAUACUAUUUAGUUA	0.0161 ± 0.0052	0.00383 ± 0.002
UCCUGGAUGAGCUUGCUUACUAUUUAGUUA	0.0357 ± 0.0051	0.00365 ± 0.0025
UCCUCCAAGAGCUUGCAUAGUAUUUAGUUA	0.276 ± 0.013	0.007 ± 0.0024
UCCUGGAUGUCGAUGCAUAGUAUCUAGUUA	0.0915 ± 0.017	0.00396 ± 0.0023
UCCUGGAUGUGCUUGCAGAGUAUUUAGUUA	0.0463 ± 0.009	0.00711 ± 0.0023
UCCUGGAACACGAUGCAUAGUAUUUAGUAA	0.0953 ± 0.013	0.00313 ± 0.0029
UCCUGGAUGUCGUUGCAUAGUAUAUUAGUUA	0.121 ± 0.023	0.00754 ± 0.0028
UCCUGGAUCAGCUUGCAUUGUAUUUUGUUA	0.1 ± 0.019	0.00344 ± 0.0026
UCCUGGUACAGCUUGCAUAGUAAAAAGUUA	0.104 ± 0.024	0.00471 ± 0.003
UCCUCCAACAGCUUGCAUAGUAAUUAGUUA	0.228 ± 0.018	0.0065 ± 0.0021
UCCUGCUACAGCUUGCAUUGAAUUUAGUUA	0.0223 ± 0.0052	0.00353 ± 0.0025

Sequence	pre-steady-state target cleavage rate [1]	pre-steady-state target cleavage rate [2]
UCCUGGAUGUCGUUGCUUAGUAUAUAGUUA	0.0611 ± 0.014	0.0122 ± 0.0029
UCCUGGAUGUGCUUGGAAAGUAUUUAGUUA	0.0377 ± 0.0067	0.00729 ± 0.002
UCCUGGAUGUCGAAGCAUAGUAUUUAGUUUA	0.0244 ± 0.0042	0.00589 ± 0.0023
UCCUGGAUGUGGAAGCAUAGUAUUUAGUAA	0.0306 ± 0.0062	0.00424 ± 0.0024
UCCUGGAUGUCGAUGCAUAGUAUUUGGUUA	0.0838 ± 0.016	0.00614 ± 0.0029
UCCUGGAUGUGUUGCAUAGUAUUUAGUUA	0.173 ± 0.022	0.00684 ± 0.0022
UCCUGGAUGUGCUUGCUUUGUAUUUAGUUA	0.0124 ± 0.0051	0.00696 ± 0.0024
UCCUGGAUGUGCUUGCAAAGUAUUAAGUUA	0.0349 ± 0.0076	0.0052 ± 0.0026
UCCUCCUUCAGCUUGCAUAGUAAUUAGUUA	0.211 ± 0.021	0.00503 ± 0.002
UCCUGGAUGUGCUUGCAAUGUAUUUAGUAA	0.0131 ± 0.0037	0.00545 ± 0.0027
UCCUGGAUCAGCUAGCAUAGUAUUUUGUUA	0.19 ± 0.021	0.00333 ± 0.0023
UCCUGGAUGUCCUUUCAUAGUAUUUAGUUA	0.0723 ± 0.011	0.00458 ± 0.0022
UCCUGCUACAGGUUGCAUAGUAUUUAGAUA	0.114 ± 0.033	0.00283 ± 0.0027
UCCUGGAUGUCGAUGCAUAGUUUUUAGUUA	0.0108 ± 0.0042	0.0052 ± 0.002
UCCUGGAUGUCGAUGCAUGGUAUUUAGUUA	0.0229 ± 0.0078	0.00372 ± 0.0028
UCCUGGAUGUCCUUGCAUAGUAUCUUAGUUA	0.0833 ± 0.017	0.00566 ± 0.0029
UCCUGGAUGUCCUUGCUUAGUAAUUAGUUA	0.0235 ± 0.0061	0.00598 ± 0.0019
UCCUGGAUGAGCAUGCAUAGUAUUUAGAUA	0.166 ± 0.024	0.00498 ± 0.0025
UCCUGGAUGUCGUUGCAUAGUAUUUUAGUUA	0.125 ± 0.02	0.00632 ± 0.0029
UCCUGCUACAGCUUGCAUGUAUUUAGUUA	0.104 ± 0.02	0.00362 ± 0.0023

Source: the supplement of paper PMC10338343
